HIV RNase H inh – blocks HIV-1 RNase H cleavage of RNA/DNA duplex. RT-RNase H RNA/DNA duplex cleavage, fluorescence. inhibition, % at 10 µM. 65,000 compounds, 1.9% hits. AID 565; in the data active = inhibition above about 50%
Large screens that a line does not name were inactive. Many of the other results were omitted from the sample, so hits are more common in it than they were.

CCCOc1ccc(N2C(=O)C3ON(c4ccccc4)C(c4ccc(O)c(OC)c4)C3C2=O)cc1 (configuration not stated)	HIV RNase H inh 56.0
COCCn1nnnc1CN1CCC(Cc2ccccc2)CC1	none
CN(C)/C=N/c1cnc(C(=O)c2ccc(Cl)cc2)n1C	none
CC1CCN(C(=O)CSc2ccc3nnc(-c4ccccc4)n3n2)CC1	none
COc1ccc(C(=O)Nc2ccccc2C(=O)NCc2ccco2)cc1OC	none
O=c1[nH]c(=S)[nH]nc1Cc1ccccc1	none
CC(=O)Nc1c(C(=O)O)oc2ccccc12	HIV RNase H inh 55.6
CCCCOC(=O)C(C)Nc1n[nH]c(=O)[nH]c1=O (configuration not stated)	none
CC(=O)Nc1c(C(=O)c2ccc(F)cc2)oc2ccccc12	none
COc1cc(CO)cc(Br)c1OCc1cccnc1	none
CC(=O)Nc1c(C(=O)O)oc2ccc(Cl)cc12	none
COc1ccc(NC(=O)CC2Sc3ncnn3C2=O)cc1 (configuration not stated)	none
CCC(=O)Nc1cc(=O)[nH]c2ncnn12	none
CN(Cc1ccccc1)C(=O)CSc1nnc(-c2ccco2)n1-c1ccccc1	none
COC(=O)/C=c1\sc2ncnn2c1=O	HIV RNase H inh 55.7
O=C(CSc1ccccn1)Nc1ccc(Br)cn1	none
Cc1ccc(C)c(-n2c(N)c(C(N)=O)sc2=S)c1	none
Cn1cccc1C1NC(=O)c2c(sc3c2CCC(C(C)(C)C)C3)N1 (configuration not stated)	HIV RNase H inh 60.0
Cc1ccc(N(CC(=O)O)S(C)(=O)=O)cc1Cl	none
COc1ccc(Cl)cc1-n1c(N)c(C(N)=O)sc1=S	HIV RNase H inh 74.8
CN1CCc2c(sc3c2C(=O)NC(c2ccco2)N3)C1 (configuration not stated)	none
COC(=O)c1ccsc1NC(=O)C1=COCCO1	none
COc1cc(C2C3C(=O)N(Cc4ccccc4)C(=O)C3ON2c2ccccc2)cc(OC)c1O (configuration not stated)	none
Cc1cc(C(=O)CSc2nnnn2-c2ccc(Cl)cc2)c(C)n1CC1CCCO1 (configuration not stated)	HIV RNase H inh 62.5
COc1ccc(C2C3=C(CC(C)(C)CC3=O)Nc3c2c(=O)[nH]c2nc(C)nn32)cc1 (configuration not stated)	none
CNS(=O)(=O)c1cccc(C(=O)OC2CCCCC2=O)c1 (configuration not stated)	none
CCOC(=O)c1sc(=S)n(Cc2ccccc2)c1N	none
CCn1c(SCC(=O)Nc2ccc(NC(=O)c3ccco3)c(OC)c2)nc2ccccc2c1=O	none
COc1ccc(N=c2oc3c(OC)cccc3cc2C(=O)NCc2ccco2)cc1OC	none
Cc1cc(C)c2c(=O)[nH]c(=O)n(Cc3ccccc3)c2n1	none
Cc1ccc(-n2c(N)c(C(N)=O)sc2=S)c(C)c1	HIV RNase H inh 65.3
COC(=O)/C=c1/s/c(=C(\C#N)C(=O)NCc2ccco2)n(-c2ccccc2)c1=O	none
CCOC(=O)N1CCc2c(sc3c2C(=O)NC(c2ccccc2)N3)C1 (configuration not stated)	none
CCOc1ncccc1C(=O)OCc1cc(=O)n2c(n1)sc1ccccc12	none
COC(=O)c1ccc(CSc2ncnc3c2sc2nc(N4CCOCC4)c4c(c23)CCCC4)o1	HIV RNase H inh 82.9
O=C(Cc1ccc(Cl)cc1)NCC(=O)N1CCCC1	none
CC1(C)C(c2ccccc2)=[N+]([O-])CN1O	none
COc1ccc(-n2nnc3c(SCC(=O)N4CCCc5ccccc54)ncnc32)cc1	none
Cc1ccccc1NS(=O)(=O)c1ccc(OCC(=O)N2CCCC2)cc1	none
Cc1ccc(P(=Nc2ccccc2)(N2CCOCC2)N2CCOCC2)o1	none
CCOC(=O)c1c(NC(=O)c2ccoc2C)sc2c1CCC2	none
COc1ccc(OC)c(N=c2oc3c(OC)cccc3cc2C(=O)NCc2ccco2)c1	HIV RNase H inh 88.1
CCOC(=O)c1ccc(NC(=O)CCC(=O)OC)cc1	none
Cc1ccc(NC(=O)COc2ccc(/C(N)=N/O)cc2)cc1C	none
CN1CCN(/C=N/c2c(C#N)cnn2Cc2ccccc2)CC1	none
CCOC(=O)c1ccc(NC(=O)CC2SC(=NC)N(C)C2=O)cc1 (configuration not stated)	none
COc1ccc(Cl)cc1N1C(=O)C2CCCN2C1c1sccc1C (configuration not stated)	none
CN(C(=O)c1cccnc1)c1nnc(-c2cccnc2)s1	HIV RNase H inh 65.8
CC1(C)Cc2c(C#N)c(N)sc(=S)c2CS1	HIV RNase H inh 62.3
CCOC(=O)C1CCCN(Cc2c(F)cccc2Cl)C1 (configuration not stated)	none
Cc1cc(C(=O)CSc2nnnn2-c2ccccc2)c(C)n1CC1CCCO1 (configuration not stated)	none
COC(=O)c1ccc(Cn2nnc3c(sc4nc(N5CCOCC5)c5c(c43)CCCC5)c2=O)o1	none
Cc1cc(/C=C(/C#N)c2cccc(F)c2)c(C)n1-c1cccnc1	none
CCS(=O)(=O)NCCc1cc2c(OC)ccc(OC)c2[nH]c1=O	none
CC1Cc2ccccc2N1C(=O)CCn1c(=O)sc2ccccc21 (configuration not stated)	none
COC(=O)C1CCN(C(=O)COC(=O)CC(NC(N)=O)c2ccc(Cl)cc2)CC1 (configuration not stated)	none
COC(=O)c1ccc(-c2sc3nc(N4CCOCC4)c4c(c3c2N)CCCC4)o1	none
CCOc1ccccc1C1C2C(=O)N(c3ccccc3)C(=O)C2ON1c1ccccc1 (configuration not stated)	none
COc1ccc(C2N(c3cc(Cl)ccc3OC)C(=O)C3CCCN32)cc1 (configuration not stated)	none
CC1(C)Cc2c(c(-c3ccccc3)[nH]c(=O)c2C#N)CS1	none
COc1ccc(NC(=O)Nc2ccccc2C(=O)N2CCCC2)cc1	none
CCN(CC)C(=O)c1sc(NC(=O)c2ccoc2C)c(C(=O)OC)c1C	none
CCCCn1c(SCC(=O)Nc2cc(C)on2)nc2ccccc2c1=O	none
CCCCn1c(SCC(=O)Nc2cc(NC(=O)c3ccco3)ccc2C)nc2ccccc2c1=O	HIV RNase H inh 55.3
O=C(CSc1ncn(-c2ccccc2)n1)Nc1ccc(Br)cn1	HIV RNase H inh 55.1
COc1ccc2c(c1OC)C(=O)NC(C)=C(C(=O)OC(C)(C)C)C2O (configuration not stated)	none
O=C1CNC(=O)/C1=C\N1CCN(C(c2ccccc2)c2ccccc2)CC1	none
COC(=O)Nc1sccc1C(=O)Nc1sccc1C(=O)OC	HIV RNase H inh 53.6
CN(C(=O)c1cccnc1)c1nnc(-c2cnccn2)s1	none
N#C/C(=C\c1ccc[nH]1)S(=O)(=O)c1ccccc1	none
Cn1c(N)c(C#N)c2c(c1=S)CSC(C)(C)C2	none
CCOC(=O)c1ccc(NC(=O)CC2Sc3ncnn3C2=O)cc1 (configuration not stated)	HIV RNase H inh 59.9
COc1ccc(-n2nnnc2S(=O)(=O)CC(=O)N2CCCCC2)cc1	none
COc1ccc(-n2nnnc2SCC(N)=O)cc1	none
CCC1CCc2c(sc(NC(=O)c3ccoc3C)c2C(N)=O)C1 (configuration not stated)	HIV RNase H inh 53.0
CCn1c(SCC(=O)c2cc(C)n(CC3CCCO3)c2C)nc2ccccc21 (configuration not stated)	none
CCN(CC)C(=O)CSc1ccccc1N	none
COc1ccc(-n2nnnc2S(=O)(=O)Cc2ccc(C(=O)O)cc2)cc1	HIV RNase H inh 62.6
CCC(=O)Nc1sccc1C(=O)OC	none
CC(Nc1n[nH]c(=S)[nH]c1=O)C(=O)OCc1ccccc1 (configuration not stated)	HIV RNase H inh 53.0
CC(=O)C1=C(C)NC(SCC(=O)c2ccccc2)=C(C#N)C1CC(C)C (configuration not stated)	none
O=C(CSc1ncn(-c2ccccc2)n1)Nc1ccc2c(c1)OCCO2	none

Assay outcomes: PubChem BioAssay, University of Pittsburgh Molecular Library Screening Center
